PubChem BioAssay (Tox21)
Several values for one entry are separate records, joined by “and”; a condition that tells them apart may be missing. Identical values can stand only once. Inconclusive results are not listed. Unmarked numbers belong to inactive results. Activity calls are given as the source filed them. The call rests on the fitted dose curve; in most records, active means well fitted inhibition curve with a large enough effect in the repeat runs; inconclusive means weak or mixed curves; inactive means no such curve, though single readings can be large or run the other way.

What follows are compounds tested against Cytochrome P450 2D6 (Homo sapiens) (UniProt P10635) (assay: Cytochrome P450 Family 2 Subfamily D Member 6 (CYP2D6) small molecule antagonists: luciferase reporter qHTS assay (AID 1671196; further: nearly all actives have a fitted effect of over 50% in size)). Details: P450-Glo CYP2D6 enzyme assay, luciferin luminescence, 1 h; series mostly up to 115 µM; activity change, negative = inhibition: at the top concentration.
Sequence of Cytochrome P450 2D6 (Homo sapiens) (P10635 whole entry, looked up): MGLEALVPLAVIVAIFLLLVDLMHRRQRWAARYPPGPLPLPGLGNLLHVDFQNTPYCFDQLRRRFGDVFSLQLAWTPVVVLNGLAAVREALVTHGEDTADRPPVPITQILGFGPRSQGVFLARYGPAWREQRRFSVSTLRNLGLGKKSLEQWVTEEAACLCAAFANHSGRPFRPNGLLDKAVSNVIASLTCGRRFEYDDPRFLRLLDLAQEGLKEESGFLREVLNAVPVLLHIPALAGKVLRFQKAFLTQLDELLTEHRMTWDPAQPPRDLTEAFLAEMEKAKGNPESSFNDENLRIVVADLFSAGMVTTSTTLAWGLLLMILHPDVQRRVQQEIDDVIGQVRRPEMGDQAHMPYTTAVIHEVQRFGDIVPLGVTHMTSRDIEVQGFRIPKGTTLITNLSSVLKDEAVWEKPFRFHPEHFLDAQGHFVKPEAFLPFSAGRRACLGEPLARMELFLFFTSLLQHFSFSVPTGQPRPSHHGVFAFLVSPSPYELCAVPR
Excerpt: U.S. Tox21 Program National Center for Advancing Translational Sciences [NCATS] U.S. Environmental Protection Agency [EPA] National Institutes of Environmental Health Sciences [NIEHS] National Toxicology Program [NTP] U.S. Food and Drug Administration [FDA] Tox21 Assay Overview: Cytochrome P450 (CYP) enzymes are membrane-bound hemeproteins that play a key role in metabolism of drugs and xenobiotics. Evaluation of the effect of chemicals on CYP isozymes is useful to minimize the adverse drug reactions and toxicities in drug development process. Tox21 chemicals were tested for their effect on CYP enzyme activities by using P450-Glo (TM) screening systems (Promega Corporation, Madison, WI). These systems provide a luminescent method containing proluciferin substrates and are converted to luciferin products by CYP isozymes. The luciferin products formed are detected with a luciferin detection reagent, and the amount of light produced is proportional to CYP activity. P450-Glo (TM) CYP2D6 screening system (Catalog. No. V9890) was used to detect the compounds that interfere in CYP2D6 activity.
Tox21 Assay Protocol Summary: Two ul of enzyme-substrate mix was dispensed into medium binding white/solid 1536-well plates (Greiner Bio-One North America Inc., Monroe, NC) using a BioRaptr Flying Reagent Dispenser (FRD, Beckman Coulter, Brea, CA). […] The assay plates were incubated at room temperature for 10 min. Then 2 ul of NADPH regeneration solution was added to each well of the assay plates using an FRD and incubated at room temperature for 1 h. The reaction was stopped by adding 4 ul of detection reagent using an FRD and after 20 min incubation at room temperature the luminescence signal was measured using a ViewLux plate reader (Perkin Elmer, Shelton, CT). Data were expressed as relative luminescence units.
On the % scale 0 is the no-effect control and ±100 the full control effect; potency means the concentration at half of the fitted maximal effect.

Row | Compound | activity change, negative = inhibition [%] | Potency
1 | CC(O)C#N (stereo not given) | 1.17 | 
2 | CCOC(=O)OC1=C(c2cc(C)ccc2C)C(=O)NC12CCC(OC)CC2 (stereo not given) | -22 | 
3 | ClC(Cl)=C(Cl)Cl | 2.23 | 
4 | S=C=Nc1cccc2ccccc12 |  | 14 µM (active)
5 | C=CC(=O)N(C)C | 0.0422 | 
6 | COC[C@H](C)N(C(=O)CCl)c1c(C)csc1C | -9.15 | 
7 | CCc1ccccc1C | -3.55 | 
8 | CCCCCCCCCCCCCCCC[N+](C)(C)C |  | 862 nM (active) and 1.42 µM (active) and 1.38 µM (active)
9 | CC(C)CC(C)Nc1ccc(Nc2ccccc2)cc1 (stereo not given) |  | 2.78 µM (active)
10 | NC(=O)CCl | -10.8 | 
11 | CC(=O)c1ccc(-c2ccccc2)cc1 | -18.1 | 
12 | CC(C)CCCCCOC(=O)c1ccccc1C(=O)OCCCCCC(C)C |  | 27.9 µM (active)
13 | CCCCCCCCCCCCCC[P+](CCCCCC)(CCCCCC)CCCCCC (tested in a mixture with another compound) |  | 1.26 µM (active)
14 | CC(Cc1ccc(C(C)(C)C)cc1)CN1C[C@@H](C)O[C@@H](C)C1 (stereo not given in full) |  | 8.94 µM (active)
15 | Cc1cc(N=Nc2ccccc2C)ccc1N |  | 63.3 µM (active)
16 | O=[N+]([O-])c1cc(C(F)(F)F)c(Cl)c([N+](=O)[O-])c1Cl | -16 | 
17 | O=[N+]([O-])c1ccc(Oc2ccc(C(F)(F)F)cc2[N+](=O)[O-])cc1 |  | 22.4 µM (active)
18 | COS(=O)(=O)c1ccc(C)cc1 | 0.604 | 
19 | CC(=[OH+])/C=C(/C)[O-].CC(=[OH+])/C=C(\C)[O-].CC(=[OH+])/C=C(\C)[O-].[Al] | -0.109 | 
20 | COP(=O)(CCC(=O)NCO)OC | -12.4 | 

Row | Compound | activity change, negative = inhibition [%] | Potency
21 | CC(C)[C@H](C(=O)OC(C#N)c1cccc(Oc2ccccc2)c1)c1ccc(OC(F)F)cc1 (stereo not given in full) |  | 5.03 µM (active)
22 | BrCC(Br)c1ccccc1 (stereo not given) |  | 12.6 µM (active)
23 | Clc1ccc(-c2ccccc2)cc1 | -0.0022 | 
24 | N#C/C=C/C#N |  | 74.4 µM (active)
25 | C=CC(=O)OCCCCOC(=O)C=C | -6.85 | 
26 | c1ccc2cc3c(cc2c1)-c1cccc2cccc-3c12 | -11.2 | 
27 | C[CH2][Hg][N]1C(=O)C2C(C1=O)C1(Cl)C(Cl)=C(Cl)C2(Cl)C1(Cl)Cl (stereo not given) |  | 16.9 µM (active)
28 | C[C@@H]1CC[C@@]2(OC1)O[C@H]1[C@@H](O)[C@H]3[C@@H]4CC[C@H]5C[C@@H](O[C@@H]6O[C@H](CO)[C@H](O[C@@H]7O[C@H](CO)[C@@H](O)[C@H](O[C@@H]8OC[C@@H](O)[C@H](O)[C@H]8O)[C@H]7O[C@@H]7O[C@H](CO)[C@@H](O)[C@H](O[C@@H]8O[C@H](CO)[C@@H](O)[C@H](O)[C@H]8O)[C@H]7O)[C@H](O)[C@H]6O)[C@H](O)C[C@]5(C)[C@H]4CC[C@]3(C)[C@H]1[C@@H]2C | -22.5 | 
29 | NC(=O)c1ccc(N)nc1 | -6.59 | 
30 | CC(C)CC(C)(c1ccc(O)cc1)c1ccc(O)cc1 |  | inactive
31 | O=[N+]([O-])c1c2ccccc2cc2ccccc12 |  | 2.22 µM (active)
32 | COP(=S)(OC)Oc1cc(Cl)c(Br)cc1Cl | -19.8 | 
33 | CN(C)c1ccc(N=Nc2ccccc2)cc1 |  | 40 µM (active)
34 | CCOCCOC(C)=O |  | 71 µM (active)
35 | Oc1c(Cl)c(Cl)cc(Cl)c1Cl | 3.03 | 
36 | Cc1cc(C)cc(OP(=O)(Oc2cc(C)cc(C)c2)Oc2cc(C)cc(C)c2)c1 | -10.9 | 
37 | CC(C)CBr | -18 | 
38 | [Cl][Sn]([c]1ccccc1)([c]1ccccc1)[c]1ccccc1 |  | 0.952 µM (active)
39 | Clc1ccc(CCC(Cn2ccnc2)Sc2c(Cl)cccc2Cl)cc1 (stereo not given) |  | 2.19 µM (active)
40 | CC(=O)/C=C/c1ccc2c(c1)OCO2 |  | 25.3 µM (active)
